Test results: ChEMBL document CHEMBL3988442, “University of Dundee, Small-Polar-MMV Screening Library” (2021)
Screen size: about 48,000 compounds; about 13,000 (27%) showed an effect of 50% or more. This is one part of the list.

tested on: Wolbachia pipientis; experiment: Anti-Wolbachia Cell-Based Screen; format: functional; design: scale not given: in the data most compounds retested in dose-response had high values; details: 5 µM

| SMILES | Percent Effect |
| --- | --- |
| Cc1cc(CS(=O)(=O)C(C)c2ccc(F)cc2)on1 (stereo not drawn) | -4.028% |
| O=C(Cc1ccc(-n2cnnn2)cc1)Nc1nncs1 | -7.49% |
| Cn1c2c(c(=O)n1C)CN(C(=O)c1cccc(F)c1)CCC2 | 83.47% |
| COc1cc(C(=O)NS(=O)(=O)c2cccc(C#N)c2)cc(OC)c1C | 111.6% |
| O=c1cc(CN2CCCC2)nc2n1CCCN(Cc1ccsc1)C2 | 8.942% |
| Cc1ccc(OC2(C(=O)O)CCN(C(=O)c3cccs3)CC2)cn1 | -10.49% |
| CC(C)c1nc(/C=C/c2cnn(-c3ccc(Cl)cc3)c2)ncc1C(=O)O | -7.437% |
| COCCN1C[C@@H]2CN(Cc3ccoc3)CCC[C@]2(C(=O)O)C1.O=C(O)C(F)(F)F.O=C(O)C(F)(F)F | -3.751% |
| Cc1cc(C)nc(CCNC(=O)[C@H]2CNC[C@@H](C(=O)N3CCCC3)C2)n1 | 4.192% |
| CC(C)n1ccc(-c2cc(C(=O)N3CCN(C)CC3)c3ccccn23)n1.O=C(O)C(F)(F)F | -12.81% |
| CC1CN(C)CCN1C(=O)c1cnc2onc(CC(C)(C)C)c2c1 (stereo not drawn) | 4.024% |
| O=C(Cc1ccc2c(c1)OCCO2)N1CCCC(n2cncn2)C1 (stereo not drawn) | 8.803% |
| COC[C@@]12CC[C@@H](N3CCOCC3)C[C@H]1CCN(c1ccc(Cl)cn1)C2 | -5.579% |
| Cc1nc2c(c(N3CCC4(CCCNC4=O)C3)n1)CCC2 (stereo not drawn) | 3.026% |
| Cc1cc(C(=O)N2C[C@@H]3[C@@H](CN(C)CCc4ccccn4)[C@@H]3C2)c(C)o1 | -1.529% |
| O=c1cc(N2CCc3ccccc3C2)cnn1CCC1CCOC1 (stereo not drawn) | 5.025% |
| CCN1CCCC1CN(Cc1ccon1)CC1CCN(CCOC)CC1 (stereo not drawn) | 1.475% |
| COc1ccc(C2=CNC(C(F)(F)F)=CC2N)cc1 (stereo not drawn) | 99.44% |
| O=C(CCCc1ccc(Cl)cc1)N1CCN(C(=O)c2ccc[nH]2)CC1 | -0.04512% |
| COC[C@@]12CC[C@@H](N3CCOCC3)C[C@H]1CCN(c1ncccn1)C2 | -5.007% |
| Cc1nc(-c2ccccc2)n(CC(=O)NC2CCCCC2)n1 | 105.1% |

| SMILES | Percent Effect |
| --- | --- |
| O=C1NCCN1C1CCN(c2ccnc(-c3ccccc3)n2)CC1 | 10.01% |
| COc1ccc2c(c1)CC(NCc1cccc(NC(C)=O)c1)CC2 (stereo not drawn) | 5.004% |
| Cc1nn(C)c(C)c1C1COCCN1C(=O)c1ccc(Cl)o1 (stereo not drawn) | 70.94% |
| CCNC(=O)[C@@H]1C[C@@H](NC(=O)Cc2ccncc2)CN1Cc1ccsc1 | -6.435% |
| c1cc(-c2noc([C@@H]3CCCN3C3CCC3)n2)cc(N2CCCC2)n1 | -5.247% |
| Cc1ccc2nc(C)cc(C(=O)NC(C)c3nnn[nH]3)c2c1 (stereo not drawn) | -5.758% |
| CNC(=O)C1(c2cnccn2)CCCN1C(=O)c1c(F)cccc1F (stereo not drawn) | 94.23% |
| Cc1cc(C(F)(F)F)nc(CNC(=O)C2CCCCCN2C)n1 (stereo not drawn) | -5.462% |
| COCc1ccc(C(=O)N2CCN(CC3CC3)[C@@H]3CS(=O)(=O)C[C@@H]32)o1 | -14.33% |
| CCO[C@H]1COC[C@@H]1NC(=O)c1c[nH]nc1C1CCCCC1 | -0.7852% |
| CS(=O)(=O)N1CCCC(Cc2cncc(Br)c2)CC1 (stereo not drawn) | 127% |
| O=C(N1CCOCC1)N1CCC(Nc2ccncn2)CC1 | 6.366% |
| COCc1nc2nc(O)c3c(n2n1)NC(=O)CC3c1ccc(SC)cc1 (stereo not drawn) | -7.854% |
| COCCn1nc(C(=O)N2CCCC2c2cccc(F)c2)ccc1=O (stereo not drawn) | 1.762% |
| CC1CCCN(S(=O)(=O)N2CCOC3(CCCC3)C2)C1 (stereo not drawn) | 2.449% |
| CCC(CC)CN(C)Cc1nc(-c2ccccc2NS(C)(=O)=O)oc1C | -3.021% |
| COC(=O)CC1CCCCN1CC(=O)NCCc1ccc(F)cc1 (stereo not drawn) | 106.1% |
| CCN(CCO)Cc1cn(-c2cccc(F)c2)nc1-c1ccc(C)o1 | 11.71% |
| O=C(O)C(F)(F)F.O=C(c1ccccc1)N1CCC[C@]2(C[C@@H](OCc3ccncc3)CO2)C1 | 6.805% |
| Cc1cc(CN2CCC(CNC(=O)c3ccc(O)c(Cl)c3)C2)[nH]n1 (stereo not drawn) | 12.57% |
| O=C(NCc1cc[nH]n1)NCC(c1ccc(F)cc1)N1CCOCC1 (stereo not drawn) | 5.34% |

| SMILES | Percent Effect |
| --- | --- |
| CCN1CCN(Cc2ccnc(-c3cccnc3)n2)CC1.O=C(O)CC(O)(CC(=O)O)C(=O)O | -7.954% |
| O=C(C1CC1)N1CCC(c2nc(O)c3c(n2)CN(C2CCCC2)CC3)C1 (stereo not drawn) | 78.69% |
| CCN1CCCCC1C(=O)N1CCC(OCCOC)CC1 (stereo not drawn) | 73.16% |
| CN(C)c1nccc(C2CCN(C3CCCCC3O)CC2)n1 (stereo not drawn) | 139.6% |
| COc1ccc(C(=O)N2CC(c3ccncc3)C2)c(OC)c1OC | -3.767% |
| CC(C)NC(=O)N1CCN(S(=O)(=O)C2CC2)CC2(CC(=O)N(C)C2)C1 (stereo not drawn) | -16.72% |
| CCCc1cc(NCc2cc(C)on2)n2nccc2n1 | 18.67% |
| CCc1nc(CN2CCCC(NCc3nnc(C4CC4)o3)C2)no1 (stereo not drawn) | 5.014% |
| Cn1cnc(S(=O)(=O)N2CCCn3cnc(CN4CCCC4)c3C2)c1 | 1.863% |
| COCCN(Cc1c(C)nn(C)c1C)C(=O)C1COc2ccccc2C1 (stereo not drawn) | -13.07% |
| CCNc1cc2c(nn1)CCN(C(=O)c1cccc3c1OCCO3)C2 | 1.992% |
| CC(=O)N1CCN(c2cc(-n3cnc(C)c3C)nc(C)n2)CC1 | -7.107% |
| CCCS(=O)(=O)N1CCN(C(=O)CO)CC1 | 9.785% |
| CCN(CC)C(=O)N1CCOCC1c1c(C)nn(C)c1C (stereo not drawn) | 7.192% |
| Cc1ccc(CN2CCC3(CC2)CC3CN(C)Cc2cccnc2)o1.O=C(O)C(F)(F)F.O=C(O)C(F)(F)F.O=C(O)C(F)(F)F (stereo not drawn) | 5.127% |
| Cc1c[nH]nc1C1CCN(c2cnccn2)C1 (stereo not drawn) | 87.37% |
| Cc1cnc(CCNC(=O)NCCOc2ncccc2Cl)s1 | -4.9% |
| Cc1cnc(C(=O)Nc2cc(F)ccc2OCC2CCCO2)cn1 (stereo not drawn) | -2.263% |
| COC(=O)N1CCc2ccccc2C1C(=O)NCC(F)(F)F (stereo not drawn) | 5.157% |
| Cc1ccc(-c2cc(C)nc(C3CCCN3S(C)(=O)=O)n2)cc1 (stereo not drawn) | 112.5% |
| CC(Cn1cccn1)NC(=O)NCc1ccoc1 (stereo not drawn) | 138.9% |
